Measured values from PubChem BioAssay AID504725 (Broad Institute, 2011).
Potency and affinity values are given separately. Calls of active or inactive are those of the source. How the calls were made is not given here.

These molecules were tested against KSHV LANA C-terminal domain (residues 932-1162) binding to LBS DNA (UniProt O40947) (assay: KSHV LANA DNA-binding disruption – biochemical, fluorescence polarization, cherry-picked samples, dose response (AID 504725)). Details: MBP-C-LANA / FAM-LBS DNA fluorescence polarization, percent change from plate compound-well median; series mostly up to 35 µM.

outcome, inactive:
O=C(CSc1cccc2cccnc12)N/N=C/c1ccc(O)cc1
CC(=O)N/C(=C/c1ccc(OS(=O)(=O)c2ccc(C)cc2)cc1)C(=O)Nc1ccc(C(=O)O)cc1
O=C(/C=C/c1ccco1)Nc1ccccc1C(=O)Nc1cccc(C(=O)O)c1
CCCCn1nc(CC(=O)O)c2ccccc2c1=O
COc1cc(OC)cc(C(=O)NC2CC3CCC(C2)N3C)c1 (stereo not drawn)
COc1c2c(nc3occc13)C(CCC(C)(C)O)(OC)C(O)CC2 (stereo not drawn)
COc1cc(OC)cc(-c2c(-c3ccsc3)c3cc(Br)ccc3n2C)c1
COC(=O)C1=COC(C)C2CN3CCc4c([nH]c5ccccc45)C3CC12 (stereo not drawn)
O=C(NCCCO)c1ccc2nc(-c3ccco3)c(-c3ccco3)nc2c1
Cc1ccc(NC(=S)N/C(=N/S(=O)(=O)c2ccccc2)c2ccccc2)cc1
CCCCn1c(N)c(N(CCOC)C(=O)c2cc(C)oc2C)c(=O)[nH]c1=O
COc1ccc(C2(CNC(=O)CCC(=O)O)CCCC2)cc1OC
Cc1cc(C)n(CCC(=O)N/N=C/c2ccc(O)cc2O)n1
Cc1cc(N)ccc1N=Nc1c(C)n(C)n(-c2ccccc2)c1=O
CCNc1nc(NC(C)C)nc(NS(=O)(=O)c2ccc(N)cc2)n1
CC(C)CC(=O)Nc1nnc(CSCc2ccc(F)cc2)s1
CCN(CC)S(=O)(=O)N1CCN(S(=O)(=O)N2CCOCC2)CC1
O=C1c2ccccc2C(=O)C1c1ccccn1
C=CCOC(=O)C1=C[C@H](c2csc3ccccc23)C[C@H](OCc2ccc(CO)cc2)O1
O=C1c2cccc3c(N4CCCCC4)ccc(c23)C(=O)N1c1cccc(O)c1
C/C(=N\Nc1nc2c(s1)CCCC2)c1ccc(Cl)cc1
CC(=O)N/C(=N\OCc1ccc(Br)cc1)c1nonc1NC(C)=O
O=C(Nc1ccc2c(c1)OCO2)N1CCCc2ccccc21
NC1=NC[C@@H](Cc2ccc(O)cc2)N1CCc1cc(C(F)(F)F)cc(C(F)(F)F)c1
COc1ccc(NC(=O)Cc2nnc(SCC(=O)Nc3nccs3)n2C)cc1
Cc1c(NC(=O)CCC2CCCCC2)cc(C(=O)N2CCOCC2)cc1[N+](=O)[O-]
O=C(O)C(c1ccccc1)N1C(=O)/C(=C\c2ccc(-c3cccc(Cl)c3)o2)SC1=S (stereo not drawn)
CCOC(=O)C1C2C=CC3(CN(c4cccc(Cl)c4)C(=O)C13)O2 (stereo not drawn)
CCCCN(C(=O)CSc1nnc(-c2ccc(Cl)cc2)o1)c1c(N)n(CC(C)C)c(=O)[nH]c1=O
NNC(=O)CC1=NNC(=O)C1
Cc1cc(C)n(CC(=O)NNC(=O)CC(C)c2ccccc2)n1 (stereo not drawn)
S=c1[nH]nc([C@@H]2C[C@H]2c2ccccc2)n1-c1ccccc1Cl
O=C(NC1(O)C(=O)c2ccccc2C1=O)c1c(Cl)cccc1Cl
O=C(O)CC1(CC(=O)NCc2ccncc2)CCCCC1
CCN(CCCNC(=O)Cn1cc2c(n1)CCCC2)c1cccc(C)c1
CNC(=S)Nc1cccc(C(=O)OC)c1
CCN(Cc1ccccc1)C(=O)c1cccc(S(=O)(=O)N2CCN(Cc3ccccc3)CC2)c1
COc1ccc(OCC(=O)N2CCN(c3cccc(C(F)(F)F)c3)CC2)cc1
